Data published in publication PMC7862700, “An all-to-all approach to the identification of sequence-specific readers for epigenetic DNA modifications on cytosine”.

target: T1, EHF (Homo sapiens, UniProt Q9NZC4 1-300); assay: DAPPL (digital affinity profiling via proximity ligation, sequencing); 10 mM Tris-HCl pH 7.5, 50 mM NaCl, 1 mM DTT, 4% glycerol, room temperature, 30 min; GST-TFs on glutathione beads, 16-mer random dsDNA library, 0.1% formaldehyde crosslink after washing; high values mean tight binding; conditions: protein: recombinant; tags: N-terminal GST; dsDNA, one strand shown
T1 sequence: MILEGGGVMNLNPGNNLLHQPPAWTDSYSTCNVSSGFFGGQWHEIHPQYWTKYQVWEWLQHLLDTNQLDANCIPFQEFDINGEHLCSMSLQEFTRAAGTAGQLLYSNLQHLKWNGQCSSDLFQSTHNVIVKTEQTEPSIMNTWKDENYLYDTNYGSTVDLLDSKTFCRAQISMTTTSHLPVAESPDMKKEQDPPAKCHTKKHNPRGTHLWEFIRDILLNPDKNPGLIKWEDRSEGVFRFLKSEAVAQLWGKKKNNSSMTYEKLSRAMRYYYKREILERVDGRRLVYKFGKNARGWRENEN
How it was run: (§1)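 After expression in yeast as GST fusions, human transcription factors were bound to glutathione beads, DNA-barcoded and mixed with a tag-only sample. The pools were incubated with 200 nmole of a 16-mer random double-stranded DNA library in Tris/NaCl/DTT/glycerol buffer (30 min, room temperature), washed and crosslinked with 0.1% formaldehyde. Proximity ligation with BsaI/T4 ligase ran for 1 h at 37 °C, before PCR amplification and sequencing on an Illumina NextSeq500. Binding signal is a hexamer's read frequency for a factor divided by its frequency for the tag-only sample.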

Sequence	binding signal
ATGATC	1.28 fold enrichment (6-mer frequency, TF over GST control)
TGTTTG	1.31 fold enrichment (6-mer frequency, TF over GST control)
CCTCTC	1.34 fold enrichment (6-mer frequency, TF over GST control)
GCAAAT	1.03 fold enrichment (6-mer frequency, TF over GST control)
TAAGGT	1.17 fold enrichment (6-mer frequency, TF over GST control)
CTACAA	1.14 fold enrichment (6-mer frequency, TF over GST control)
CTTCTA	1.54 fold enrichment (6-mer frequency, TF over GST control)
CTTTAA	1.2 fold enrichment (6-mer frequency, TF over GST control)
TACGCC	1.18 fold enrichment (6-mer frequency, TF over GST control)
AGTAAT	1.19 fold enrichment (6-mer frequency, TF over GST control)
TGGTTC	1.31 fold enrichment (6-mer frequency, TF over GST control)
GCTGTT	1.07 fold enrichment (6-mer frequency, TF over GST control)
TTCTTG	1.56 fold enrichment (6-mer frequency, TF over GST control)
CCAAAC	1.07 fold enrichment (6-mer frequency, TF over GST control)
ATTATC	1.28 fold enrichment (6-mer frequency, TF over GST control)
ATGTCA	1.15 fold enrichment (6-mer frequency, TF over GST control)
AATCCG	1.55 fold enrichment (6-mer frequency, TF over GST control)
AATGAA	1.18 fold enrichment (6-mer frequency, TF over GST control)
CTCGAA	1.21 fold enrichment (6-mer frequency, TF over GST control)
TTCGAG	1.19 fold enrichment (6-mer frequency, TF over GST control)

Sequence	binding signal
ATGCAC	1.21 fold enrichment (6-mer frequency, TF over GST control)
TTGCGG	1.3 fold enrichment (6-mer frequency, TF over GST control)
GTTCAA	1.18 fold enrichment (6-mer frequency, TF over GST control)
TGTATT	1.34 fold enrichment (6-mer frequency, TF over GST control)
CGTATC	1.25 fold enrichment (6-mer frequency, TF over GST control)
CGACCG	1.11 fold enrichment (6-mer frequency, TF over GST control)
ACCATC	1.12 fold enrichment (6-mer frequency, TF over GST control)
AAATAG	1.19 fold enrichment (6-mer frequency, TF over GST control)
AAGTCA	1.15 fold enrichment (6-mer frequency, TF over GST control)
TAACTT	1.35 fold enrichment (6-mer frequency, TF over GST control)
TCTGTA	1.15 fold enrichment (6-mer frequency, TF over GST control)
CCCTGC	1.17 fold enrichment (6-mer frequency, TF over GST control)
CCGTCA	1.16 fold enrichment (6-mer frequency, TF over GST control)
GGTTCC	1.59 fold enrichment (6-mer frequency, TF over GST control)
TCCAAA	1.1 fold enrichment (6-mer frequency, TF over GST control)
TACACA	1.25 fold enrichment (6-mer frequency, TF over GST control)
TAAATA	1.23 fold enrichment (6-mer frequency, TF over GST control)
TATAAC	1.15 fold enrichment (6-mer frequency, TF over GST control)
TAGGCT	1.2 fold enrichment (6-mer frequency, TF over GST control)
TGCCGA	1.24 fold enrichment (6-mer frequency, TF over GST control)

target: SPI1 (Homo sapiens, UniProt P17947 1-270); assay: as above; conditions: protein: recombinant; tags: N-terminal GST; dsDNA, one strand shown
How it was run: as §1

Sequence	binding signal
ATGATC	1.15 fold enrichment (6-mer frequency, TF over GST control)
TGTTTG	1.29 fold enrichment (6-mer frequency, TF over GST control)
CCTCTC	1.39 fold enrichment (6-mer frequency, TF over GST control)
GCAAAT	1.02 fold enrichment (6-mer frequency, TF over GST control)
TAAGGT	1.02 fold enrichment (6-mer frequency, TF over GST control)
CTACAA	1.09 fold enrichment (6-mer frequency, TF over GST control)
CTTCTA	1.41 fold enrichment (6-mer frequency, TF over GST control)
CTTTAA	1.39 fold enrichment (6-mer frequency, TF over GST control)
TACGCC	1.18 fold enrichment (6-mer frequency, TF over GST control)
AGTAAT	1.17 fold enrichment (6-mer frequency, TF over GST control)
TGGTTC	1.32 fold enrichment (6-mer frequency, TF over GST control)
GCTGTT	1.06 fold enrichment (6-mer frequency, TF over GST control)
TTCTTG	1.45 fold enrichment (6-mer frequency, TF over GST control)
CCAAAC	1.06 fold enrichment (6-mer frequency, TF over GST control)
ATTATC	1.35 fold enrichment (6-mer frequency, TF over GST control)
ATGTCA	1.08 fold enrichment (6-mer frequency, TF over GST control)
AATCCG	1.59 fold enrichment (6-mer frequency, TF over GST control)
AATGAA	1.24 fold enrichment (6-mer frequency, TF over GST control)
CTCGAA	1.17 fold enrichment (6-mer frequency, TF over GST control)
TTCGAG	1.21 fold enrichment (6-mer frequency, TF over GST control)

Sequence	binding signal
ATGCAC	1.3 fold enrichment (6-mer frequency, TF over GST control)
TTGCGG	1.61 fold enrichment (6-mer frequency, TF over GST control)
GTTCAA	1.19 fold enrichment (6-mer frequency, TF over GST control)
TGTATT	1.28 fold enrichment (6-mer frequency, TF over GST control)
CGTATC	1.11 fold enrichment (6-mer frequency, TF over GST control)
CGACCG	1.06 fold enrichment (6-mer frequency, TF over GST control)
ACCATC	1.15 fold enrichment (6-mer frequency, TF over GST control)
AAATAG	1.22 fold enrichment (6-mer frequency, TF over GST control)
AAGTCA	1.3 fold enrichment (6-mer frequency, TF over GST control)
TAACTT	1.62 fold enrichment (6-mer frequency, TF over GST control)
TCTGTA	1.16 fold enrichment (6-mer frequency, TF over GST control)
CCCTGC	1.2 fold enrichment (6-mer frequency, TF over GST control)
CCGTCA	1.18 fold enrichment (6-mer frequency, TF over GST control)
GGTTCC	1.75 fold enrichment (6-mer frequency, TF over GST control)
TCCAAA	1.12 fold enrichment (6-mer frequency, TF over GST control)
TACACA	1.11 fold enrichment (6-mer frequency, TF over GST control)
TAAATA	1.29 fold enrichment (6-mer frequency, TF over GST control)
TATAAC	1.12 fold enrichment (6-mer frequency, TF over GST control)
TAGGCT	1.19 fold enrichment (6-mer frequency, TF over GST control)
TGCCGA	1.2 fold enrichment (6-mer frequency, TF over GST control)
